Source: PubChem BioAssay AID1159580 (chemical genetic matrix, 2015)
The campaign covered roughly 5,500 compounds. About 2,000 (36%) were called active. Another 18% or so got no clear call; they are omitted. Rule as the data show it: active = normalized growth mostly below about 0.91 (no sharp cut-off); inconclusive = no clear call, values can overlap the other calls; inactive = mostly above about 0.92. The list shows a part of the results.

Test: chemical genetic growth profiling, strain panel (AID 1159580);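 also: tested at 20 µM; growth read once vehicle control cultures reached saturation at 30 °C; 1 = growth at the plate median or of vehicle wells; lower values mean less growth of the strain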
Conditions: growth OD

Measured: normalized growth

COc1ccc(CCC(=O)c2c(O)cc(O[C@@H]3O[C@H](CO)C(O)[C@H](O)C3O[C@@H]3O[C@@H](C)[C@H](O)[C@@H](O)[C@H]3O)cc2O)cc1O (some centres not stated)
inactive: S. cerevisiae deletion strains, locus YJR075W, strain HOC1, hits give low values 0.996 | S. cerevisiae deletion strains, locus YKL009W, strain mrt4, hits give low values 1 | S. cerevisiae deletion strains, locus YKL068W, hits give low values 0.972 | S. cerevisiae deletion strains, locus YKL085W, strain MDH1 (second series), hits give low values 0.982 | S. cerevisiae deletion strains, locus YKL085W, strain MDH1, hits give low values 0.982 | S. cerevisiae deletion strains, locus YKL160W, strain elf1, hits give low values 1 | S. cerevisiae deletion strains, locus YKL190W, strain CNB1, hits give low values 0.999 | S. cerevisiae deletion strains, locus YKR001C, strain vps1, hits give low values 0.989 | S. cerevisiae deletion strains, locus YKR026C, strain gcn3, hits give low values 1.02 | S. cerevisiae deletion strains, locus YKR091W, strain srl3, hits give low values 1.01 | S. cerevisiae deletion strains, locus YLL001W, strain dnm1, hits give low values 1 | S. cerevisiae deletion strains, locus YLL026W, hits give low values 1.02 | S. cerevisiae deletion strains, locus YLL041C, strain sdh2, hits give low values 1.02 | S. cerevisiae deletion strains, locus YLR027C, strain aat2, hits give low values 1 | S. cerevisiae deletion strains, locus YLR039C, strain RIC1, hits give low values 0.982 | S. cerevisiae deletion strains, locus YLR058C, strain SHM2, hits give low values 1 | S. cerevisiae deletion strains, locus YLR102C, strain apc9, hits give low values 0.973 | S. cerevisiae deletion strains, locus YLR113W, strain HOG1, hits give low values 0.98 | S. cerevisiae deletion strains, locus YLR221C, strain rsa3, hits give low values 1.04 | S. cerevisiae deletion strains, locus YLR258W, strain gsy2, hits give low values 1.04 | S. cerevisiae deletion strains, locus YLR262C, strain YPT6 (second series), hits give low values 1.05 | S. cerevisiae deletion strains, locus YLR262C, strain YPT6, hits give low values 0.97 | S. cerevisiae deletion strains, locus YLR268W, strain sec22, hits give low values 0.95 | S. cerevisiae deletion strains, locus YLR320W, strain mms22, hits give low values 1.06 | S. cerevisiae deletion strains, locus YLR330W, strain CHS5, hits give low values 0.993 | S. cerevisiae deletion strains, locus YLR342W, strain FKS1 (second series), hits give low values 1.06 | S. cerevisiae deletion strains, locus YLR342W, strain FKS1, hits give low values 1.02 | S. cerevisiae deletion strains, locus YLR357W, strain rsc2, hits give low values 1.01 | S. cerevisiae deletion strains, locus YLR370C, strain arc18, hits give low values 1.01 | S. cerevisiae deletion strains, locus YLR371W, strain rom2, hits give low values 0.983 | S. cerevisiae deletion strains, locus YLR384C, strain iki3, hits give low values 1.04 | S. cerevisiae deletion strains, locus YLR418C, strain cdc73, hits give low values 0.985 | S. cerevisiae deletion strains, locus YML016C, strain PPZ1, hits give low values 1.01 | S. cerevisiae deletion strains, locus YML032C, strain rad52, hits give low values 0.966 | S. cerevisiae deletion strains, locus YML120C, strain ndi1, hits give low values 1.01 | S. cerevisiae deletion strains, locus YML124C, strain tub3, hits give low values 0.984 | S. cerevisiae deletion strains, locus YMR058W, strain fet3, hits give low values 1.03 | S. cerevisiae deletion strains, locus YMR078C, strain ctf18, hits give low values 0.989 | S. cerevisiae deletion strains, locus YMR125W, strain sto1, hits give low values 1.01 | S. cerevisiae deletion strains, locus YMR129W, hits give low values 1.02 | S. cerevisiae deletion strains, locus YMR205C, strain PFK2, hits give low values 1.02 | S. cerevisiae deletion strains, locus YMR223W, strain ubp8, hits give low values 1.01 | S. cerevisiae deletion strains, locus YMR231W, strain pep5, hits give low values 0.995 | S. cerevisiae deletion strains, locus YMR263W, strain SAP30, hits give low values 0.989 | S. cerevisiae deletion strains, locus YMR307W, strain GAS1, hits give low values 1.04 | S. cerevisiae deletion strains, locus YNL067W, strain RPL9B, hits give low values 0.989 | S. cerevisiae deletion strains, locus YNL071W, strain lat1, hits give low values 1.01 | S. cerevisiae deletion strains, locus YNL128W, strain TEP1, hits give low values 0.989 | S. cerevisiae deletion strains, locus YNL153C, strain GIM3, hits give low values 0.988 | S. cerevisiae deletion strains, locus YNL183C, strain NPR1, hits give low values 0.899 | S. cerevisiae deletion strains, locus YNL209W, strain ssb2, hits give low values 1.01 | S. cerevisiae deletion strains, locus YNL233W, strain BNI4, hits give low values 0.994 | S. cerevisiae deletion strains, locus YNL248C, strain rpa49, hits give low values 1.04 | S. cerevisiae deletion strains, locus YNL250W, strain rad50, hits give low values 0.979 | S. cerevisiae deletion strains, locus YNL271C, strain bni1, hits give low values 0.981 | S. cerevisiae deletion strains, locus YNL298W, strain CLA4, hits give low values 0.984 | S. cerevisiae deletion strains, locus YNL307C, strain MCK1, hits give low values 0.993 | S. cerevisiae deletion strains, locus YNL322C, strain KRE1 (second series), hits give low values 1.01 | S. cerevisiae deletion strains, locus YNL322C, strain KRE1, hits give low values 0.993 | S. cerevisiae deletion strains, locus YNR049C, strain mso1, hits give low values 1.02 | S. cerevisiae deletion strains, locus YNR052C, strain pop2, hits give low values 0.993 | S. cerevisiae deletion strains, locus YOL006C, strain TOP1, hits give low values 0.929 | S. cerevisiae deletion strains, locus YOL012C, strain htz1 1.02 | S. cerevisiae deletion strains, locus YOL147C, strain pex11, hits give low values 0.989 | S. cerevisiae deletion strains, locus YOR001W, strain rrp6, hits give low values 1.05 | S. cerevisiae deletion strains, locus YOR061W, strain CKA2, hits give low values 0.999 | S. cerevisiae deletion strains, locus YOR069W, strain VPS5, hits give low values 1 | S. cerevisiae deletion strains, locus YOR070C, strain gyp1, hits give low values 1 | S. cerevisiae deletion strains, locus YOR080W, strain dia2, hits give low values 1.03 | S. cerevisiae deletion strains, locus YOR083W, strain WHI5, hits give low values 1 | S. cerevisiae deletion strains, locus YOR106W, strain vam3, hits give low values 0.992 | S. cerevisiae deletion strains, locus YOR136W, strain idh2, hits give low values 0.99 | S. cerevisiae deletion strains, locus YOR144C, strain elg1, hits give low values 0.977 | S. cerevisiae deletion strains, locus YOR184W, strain ser1, hits give low values 0.985 | S. cerevisiae deletion strains, locus YOR231W, strain MKK1, hits give low values 0.97 | S. cerevisiae deletion strains, locus YOR265W, strain rbl2, hits give low values 1.02 | S. cerevisiae deletion strains, locus YOR270C, strain vph1, hits give low values 1.07 | S. cerevisiae deletion strains, locus YOR290C, strain snf2, hits give low values 0.965 | S. cerevisiae deletion strains, locus YOR316C, strain cot1, hits give low values 0.967 | S. cerevisiae deletion strains, locus YPL051W, strain arl3, hits give low values 1.02 | S. cerevisiae deletion strains, locus YPL055C, strain LGE1, hits give low values 0.982 | S. cerevisiae deletion strains, locus YPL078C, strain atp4, hits give low values 0.989 | S. cerevisiae deletion strains, locus YPL106C, strain sse1, hits give low values 1.02 | S. cerevisiae deletion strains, locus YPL240C, strain hsp82, hits give low values 1.02 | S. cerevisiae deletion strains, locus YPL241C, strain CIN2, hits give low values 0.993 | S. cerevisiae deletion strains, locus YPL256C, strain CLN2, hits give low values 0.962 | S. cerevisiae deletion strains, locus YPR119W, strain clb2, hits give low values 0.975 | S. cerevisiae deletion strains, locus YPR141C, strain kar3, hits give low values 0.986 | S. cerevisiae deletion strains, locus YPR163C, strain tif3, hits give low values 0.985 | S. cerevisiae deletion strains, locus YPR167C, strain met16, hits give low values 0.97 | S. cerevisiae deletion strains, strain wtn01, hits give low values 1 | S. cerevisiae strains, strain wild type, hits give low values 0.995
